Experimental data reported in PubChem BioAssay (NCI).
The panel holds about 83,000 compounds, 20% with a hit somewhere; the sample as a whole holds those more often.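 Plates (96-well) were seeded with cells, treated with compound at one concentration, and incubated for 48 hours before percent growth was determined.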 Active and inactive are the calls of the source. Rule for the calls: active = growth percent below 10; inactive = the rest.

Test system: HL-60(TB) leukemia
Assay: NCI-60 one-dose screen, 48 h (100 = growth as untreated, 0 = no growth, -100 = all killed)
Conditions: 10 µM unless noted

Compound | growth
C[N+]1(CCc2ccccc2)CCC(CCC2CC[N+](C)(CCc3ccccc3)CC2)CC1 (stereo not given) | 105% (inactive)
O=C(COc1cccc(/C=C2\Cc3ccccc3C2=O)c1)c1ccc(Cl)cc1 | 94.2% (inactive)
COc1cc(C(=O)O)c(O)c(C(C)(C)C)c1 | 106% (inactive)
O=c1[nH]c2ccccc2cc1-c1nc2ccncc2[nH]1 | 25.9% (inactive)
CC(Sc1nc2ccccc2c(=O)n1CCc1ccc(S(N)(=O)=O)cc1)C(=O)Nc1ccc(Cl)cc1 (stereo not given) | 86.2% (inactive)
Cc1nc2cc(Nc3nc(NCCO)nc(Nc4ccc(F)cc4)n3)ccc2n1Cc1ccccc1 | -26.8% (active)
Cc1ccc2nc(CN(CCN(Cc3nc4ccc(C)cc4[nH]3)Cc3nc4ccc(C)cc4[nH]3)Cc3nc4ccc(C)cc4[nH]3)[nH]c2c1 | -67.7% (active)
COCCOc1cc2ncnc(N3CCN(S(=O)(=O)c4ccccc4Cl)CC3)c2cc1OCCOC | 56% (inactive)
CCC(=O)OC1=CN2C(=NC(c3ccc(N)cc3)=CC2c2cc(OC)c(OC)c(OC)c2)S1 (stereo not given) | 36.5% (inactive)
CC1=CC(C)=Nc2ccc(Cl)cc2N1 | 101% (inactive)
CC[C@@H]1NC(=O)[C@H]([C@H](O)[C@H](C)C/C=C/c2ccc(CN3C(=O)C(C)=C(C)C3=O)cc2)N(C)C(=O)[C@H](C(C)C)N(C)C(=O)[C@H](CC(C)C)N(C)C(=O)[C@H](CC(C)C)N(C)C(=O)[C@@H](C)NC(=O)[C@H](C)NC(=O)[C@H](CC(C)C)N(C)C(=O)[C@H](C(C)C)NC(=O)[C@H](CC(C)C)N(C)C(=O)CN(C)C1=O | 81.2% (inactive)
CC1=C2[C@@H](CC1)[C@]1(C)O[C@@](C(C)C)(C[C@H]1OC(=O)CO)[C@H]2OC(=O)CCCc1ccccc1 | 1.28% (active)
C=C1C(=O)O[C@@H]2[C@@H]3O[C@@](C)(CC/C=C(\C)CCC[C@@H]2C)[C@H](O)C[C@@H]13 | 14.4% (inactive)
C=CC(=O)Nc1cccc(-c2nc(SC)nc(NCc3ccccc3)c2C#N)c1 | 50% (inactive)
O=C(N/N=C/c1ccc(O)cc1O)c1ccc(Nc2ccnc(C(F)(F)F)c2)cc1 | 44.1% (inactive)
Cc1c2ncccc2nc2[nH]c3ccc(OCCN(C)C)cc3c12 | 15.9% (inactive)
CCN(CC)c1ccc2c(c1)OS(=O)(=O)N=C2 | 101% (inactive)
C=C1c2c(C)nn(-c3ccc(C#CCOC4OC(CO)C(O)C(O)C4O)cc3)c2N(C)C23C[C@H]1C1(C)c4c(C)nn(-c5ccc(C#CCOC6OC(CO)C(O)C(O)C6O)cc5)c4N(C)C(C)(C[C@H]12)C3 (stereo not given in full) | -22.8% (active)
COc1cc(C2=Nc3c/c(=C\c4c(O)[nH]c5ccc(Cl)cc45)ccc3=N2)cc(OC)c1OC | 11.8% (inactive)
CCc1nc(C(N)=O)c(Nc2ccc(N3CCC(N4CCN(C)CC4)CC3)c(OC)c2)nc1NC1CCOCC1 | 9.89% (active)

Compound | growth
Cc1nc(Nc2ccc(NC(=S)Nc3ccccc3)cc2)nc2nc(SCc3ccccc3)[nH]c(=O)c12 | 76% (inactive)
Clc1ccc2nc3nc4ccc[nH]c4cc3c2c1 | 88.2% (inactive)
COc1cc2c(c(OC)c1OC)C(=O)CC(c1cccc(C(=O)Nc3ccccc3Br)c1)O2 (stereo not given) | 76.5% (inactive)
O=C(N/N=C/c1cc2ccccc2c2ccccc12)c1cc(O)c(O)c(O)c1 | 39.9% (inactive)
Cc1ccc(NC(=O)c2ccc(CN3CCN(C)CC3)cc2)cc1Nc1nc(-c2cccnc2)cs1 | 57.9% (inactive)
O=C1c2ccccc2C(=O)c2c(NCCN=Cc3c(O)ccc4ccccc34)cccc21 | 66.3% (inactive)
CCN(CC)CCCC(C)Nc1ccnc2c(OC)cccc12 (stereo not given) | 52.6% (inactive)
Cc1cc(N/N=C/c2nc(-c3ccc(Cl)cc3)oc2C)c2cc(Br)ccc2n1 | 59% (inactive)
COc1cnc2c(c1)C(=O)c1c-2n(CCCN2CCNCC2)c(=O)c2cc(Cl)ccc12 | -44.9% (active)
COC(=O)[C@H](Cc1cn(C)cn1)NC(=O)[C@H](CC(C)C)NC(=O)Nc1cc(C(F)(F)F)cc(C(F)(F)F)c1 | -72.6% [100 µM] (active)
COc1cc(C2CC(c3ccc(Cl)cc3)=NN2C(C)=O)ccc1Oc1ccnc2cc(Cl)ccc12 (stereo not given) | 110% (inactive)
O=S(=O)(NCCCNc1cc(-c2cn(-c3ccccc3)nc2-c2cccc(O)c2)ccn1)c1cccc2ccccc12 | 17.1% (inactive)
CC(=O)N1N=C(c2cccc(Nc3ccncc3)c2)CC1c1ccc2c(c1)OCO2 (stereo not given) | 90.3% (inactive)
C/C(=N/NC(=S)Nc1ccccc1)c1nc2ccc(Cl)cc2[nH]1 | -11.7% (active)
CCCCOC(=O)/C=C\C(=O)NC(N)=O | 56.8% (inactive)
CCCCC#Cc1c(/C=C(\CCCC)SCC)n(C)c(=O)[nH]c1=O | 92.8% (inactive)
CCCCCCCC/C=C/CCCCCCCC1=NC(C)(C)CN1C(C)C | -65.6% (active)
CCn1c(=O)n(C)c2c(=O)n(C)c(=O)n(C)c21 | 101% (inactive)
O=C(O)CCCN1C(=O)NC2(C1=O)c1ccccc1-c1ccccc12 | 101% (inactive)
NC(=O)NS(=O)(=O)c1ccc(N2N=C(C(F)(F)F)CC2c2cc(C(F)(F)F)cc(C(F)(F)F)c2)cc1 (stereo not given) | 38.7% (inactive)
